PubChem BioAssay (Tox21)
Results filed as inconclusive are left out. Values without a mark were called inactive. Activity calls are given as the source filed them. Calls follow the shape of the dose curve; as a rule, active = well fitted cell-killing curve with a large enough effect in the repeat runs; inconclusive = weak or mixed curves, or effect the other way; inactive = flat fitted curve, though single readings scatter.

Test: cAMP Responsive Elements (CRE) small molecule antagonists, cell-based qHTS assay: qHTS cell viability counter screen (AID 2060913); also: nearly all actives have a fitted effect of over 40% in size
Settings: CRE-bla HEK293T viability, CellTiter-Glo luminescence, 5 h; series mostly up to 92.4 µM; viability change, negative = cytotoxic: at the top concentration
Method in brief: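 Cytotoxicity read in the same wells as the CRE-bla HEK293T antagonist assay: after 3 h compound with 0.25 uM NKH477 final and 2 h beta-lactamase substrate, CellTiter-Glo luminescence measured.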
% is scaled to controls: 0 for no effect and ±100 for the full control effect.

With `Brc1ccc(Br)c(Br)c1` the Potency was “inactive”.
In the case of `c1ccc2c(c1)ccc1ccccc12`, the Potency is reported as “inactive”.
For `O=[N+]([O-])c1cc(C(F)(F)F)ccc1Cl`, the Potency was “inactive”.
With `O=C(O)c1[nH]n(-c2ccc(S(=O)(=O)O)cc2)c(=O)c1N=Nc1ccc(S(=O)(=O)O)cc1` the Potency was “inactive”.
For `CCCCCCCCCCCCCCCC(=O)O`, the Potency was “inactive”.
For `c1cc(C(c2ccc(OCC3CO3)cc2)C(c2ccc(OCC3CO3)cc2)c2ccc(OCC3CO3)cc2)ccc1OCC1CO1` (stereo not given), the Potency was “inactive”.
For `CCOC(=O)c1ccc(O)cc1`, the Potency was “inactive”.
In the case of `Cc1cc(=O)[nH]c(=S)[nH]1`, the Potency is reported as “inactive”.

Compared with `CCCCCc1ccc(O)cc1`, `CCCCCCCCN` is higher in “viability change, negative = cytotoxic” value: -12.5% for the first, -4.61% for the second.

Going from `CC(=O)c1sc(C)nc1C` to `CC(=O)C(=O)CC(C)C`, the “viability change, negative = cytotoxic” value falls from 4.21% to -8.58%.

Going from `C=CCS(=O)(=O)O` to `O=S(=O)(O)CO`, the “viability change, negative = cytotoxic” value falls from 13.4% to 3.94%.

First: C=Cc1ccc(C(C)(C)C)cc1
Second: CC(C)(O)C(=O)c1ccccc1
The “viability change, negative = cytotoxic” value of the first is higher: 2.04% for the first, 1.94% for the second.

Going from `CCCCCCCCC=O` to `CCCCCCCC(=O)OCC`, the “viability change, negative = cytotoxic” value rises from -6.14% to 10.2%.

Compared with `CC(=O)Nc1ccccc1O`, `NNC(=O)c1cccc(C(=O)NN)c1` is lower in “viability change, negative = cytotoxic” value: 3.02% for the first, -3.25% for the second.

First: C=CC/C=C/C
Second: CCC(C)(C)C(=O)O
The “viability change, negative = cytotoxic” value of the first is lower: -1.1% for the first, 12.9% for the second.

Compared with `COC(=O)C(C)(C)C`, `CCCCOC(=O)C(=O)OCCCC` is higher in “viability change, negative = cytotoxic” value: -13.5% for the first, -0.85% for the second.

Going from `C1CCSC1` to `C=C(C)C(=O)OCCCCCCCCCC`, the “viability change, negative = cytotoxic” value rises from -22.8% to -5.36%.

For `CCOC(OCC)OCC`, the “viability change, negative = cytotoxic” value was -5.91%.

Going from `NS(=O)(=O)c1cc2c(cc1Cl)NC(C(Cl)Cl)NS2(=O)=O` (stereo not given) to `CCCCCC1Nc2cc(C(F)(F)F)c(S(N)(=O)=O)cc2S(=O)(=O)N1` (stereo not given), the “viability change, negative = cytotoxic” value falls from 9.68% [at 42.5 µM] to -2.19% [at 42.5 µM].

First: CC[N+](CC)(CC)CCOC(=O)C(C1CCCC1)C1CCCC1
Second: CCN(CC)CCNC(=O)c1cc(S(C)(=O)=O)ccc1OC
The “viability change, negative = cytotoxic” value of the first is lower: -3.11% [at 42.5 µM] for the first, 5.28% [at 42.5 µM] for the second.

First: Cc1ccc(C=O)cc1
Second: Cc1ccc(-c2ccccc2C#N)cc1
The “viability change, negative = cytotoxic” value of the first is lower: 0.0148% [at 42.5 µM] for the first, 3.99% [at 42.5 µM] for the second.

Going from `CN(C)CC/C=C1/c2ccccc2COc2ccc(CC(=O)O)cc21` to `CC(=O)c1ccc2c(c1)N(CCCN1CCC(CCO)CC1)c1ccccc1S2`, the “viability change, negative = cytotoxic” value falls from -0.648% [at 42.5 µM] to -0.754% [at 42.5 µM].

Compared with `C[N+]1(C)CCCC(OC(=O)C(O)(c2ccccc2)c2ccccc2)C1` (stereo not given), `CN=C(N)NC(=O)Nc1c(C)cccc1C` is higher in “viability change, negative = cytotoxic” value: -0.388% [at 42.5 µM] for the first, 3.64% [at 42.5 µM] for the second.

Compared with `CCCCCCCCCCC[C@@H](C[C@@H]1OC(=O)[C@H]1CCCCCC)OC(=O)[C@H](CC(C)C)NC=O`, `CCc1cccc2c(CCO)c[nH]c12` is lower in “viability change, negative = cytotoxic” value: 5.94% [at 42.5 µM] for the first, 3.07% [at 42.5 µM] for the second.

With `O=C=NCc1cccc(CN=C=O)c1` the viability change, negative = cytotoxic was 5.35% [at 18.9 µM].

Test: cAMP Responsive Elements (CRE) small molecule agonists, cell-based qHTS assay: qHTS cell viability counter screen (AID 2060914);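 also: viability read after 3 h of compound exposure; nearly all actives have a fitted effect of over 50% in size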
Settings: CRE-bla HEK293T viability, CellTiter-Glo luminescence, 5 h; series mostly up to 92.4 µM; activity change, negative = cytotoxicity: at the top concentration
Method in brief: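 CRE-bla HEK 293T cells, plated 18 h at 37 °C, were exposed to compounds for 3 h at 37 °C/5% CO2. Viability was then measured in the same wells by CellTiter-Glo luminescence after 30 min at room temperature.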

With `Brc1ccc(Br)c(Br)c1` the Potency was “inactive”.
With `c1ccc2c(c1)ccc1ccccc12` the Potency was “inactive”.
With `O=[N+]([O-])c1cc(C(F)(F)F)ccc1Cl` the Potency was “inactive”.
With `O=C(O)c1[nH]n(-c2ccc(S(=O)(=O)O)cc2)c(=O)c1N=Nc1ccc(S(=O)(=O)O)cc1` the Potency was “inactive”.
With `CCCCCCCCCCCCCCCC(=O)O` the Potency was “inactive”.
With `c1cc(C(c2ccc(OCC3CO3)cc2)C(c2ccc(OCC3CO3)cc2)c2ccc(OCC3CO3)cc2)ccc1OCC1CO1` (stereo not given) the Potency was “inactive”.
In the case of `CCOC(=O)c1ccc(O)cc1`, the Potency is reported as “inactive”.
With `Cc1cc(=O)[nH]c(=S)[nH]1` the Potency was “inactive”.

Going from `CCCCCc1ccc(O)cc1` to `CCCCCCCCN`, the “activity change, negative = cytotoxicity” value rises from -13.5% to -10.4%.

Compared with `CC(=O)c1sc(C)nc1C`, `CC(=O)C(=O)CC(C)C` is higher in “activity change, negative = cytotoxicity” value: -2% for the first, 22.1% for the second.

Going from `C=CCS(=O)(=O)O` to `O=S(=O)(O)CO`, the “activity change, negative = cytotoxicity” value falls from 12.6% to -2.74%.

First: C=Cc1ccc(C(C)(C)C)cc1
Second: CC(C)(O)C(=O)c1ccccc1
The “activity change, negative = cytotoxicity” value of the first is higher: 0.745% for the first, 0.196% for the second.

First: CCCCCCCCC=O
Second: CCCCCCCC(=O)OCC
The “activity change, negative = cytotoxicity” value of the first is lower: -1.93% for the first, 0.963% for the second.

First: CC(=O)Nc1ccccc1O
Second: NNC(=O)c1cccc(C(=O)NN)c1
The “activity change, negative = cytotoxicity” value of the first is higher: 5.43% for the first, -1.12% for the second.

Compared with `C=CC/C=C/C`, `CCC(C)(C)C(=O)O` is higher in “activity change, negative = cytotoxicity” value: -8.63% for the first, 0.192% for the second.

Going from `COC(=O)C(C)(C)C` to `CCCCOC(=O)C(=O)OCCCC`, the “activity change, negative = cytotoxicity” value rises from -1.59% to -0.557%.

First: C1CCSC1
Second: C=C(C)C(=O)OCCCCCCCCCC
The “activity change, negative = cytotoxicity” value of the first is lower: -7.16% for the first, 1.13% for the second.

For `CCOC(OCC)OCC`, the “activity change, negative = cytotoxicity” value was 0.558%.

Compared with `NS(=O)(=O)c1cc2c(cc1Cl)NC(C(Cl)Cl)NS2(=O)=O` (stereo not given), `CCCCCC1Nc2cc(C(F)(F)F)c(S(N)(=O)=O)cc2S(=O)(=O)N1` (stereo not given) is lower in “activity change, negative = cytotoxicity” value: 3.22% [at 42.5 µM] for the first, -4.55% [at 42.5 µM] for the second.

First: CC[N+](CC)(CC)CCOC(=O)C(C1CCCC1)C1CCCC1
Second: CCN(CC)CCNC(=O)c1cc(S(C)(=O)=O)ccc1OC
The “activity change, negative = cytotoxicity” value of the first is lower: -8.01% [at 42.5 µM] for the first, 1.94% [at 42.5 µM] for the second.

Compared with `Cc1ccc(C=O)cc1`, `Cc1ccc(-c2ccccc2C#N)cc1` is lower in “activity change, negative = cytotoxicity” value: -0.209% [at 42.5 µM] for the first, -2% [at 42.5 µM] for the second.

First: CN(C)CC/C=C1/c2ccccc2COc2ccc(CC(=O)O)cc21
Second: CC(=O)c1ccc2c(c1)N(CCCN1CCC(CCO)CC1)c1ccccc1S2
The “activity change, negative = cytotoxicity” value of the first is lower: 2.96% [at 42.5 µM] for the first, 6.37% [at 42.5 µM] for the second.

Compared with `C[N+]1(C)CCCC(OC(=O)C(O)(c2ccccc2)c2ccccc2)C1` (stereo not given), `CN=C(N)NC(=O)Nc1c(C)cccc1C` is lower in “activity change, negative = cytotoxicity” value: 6.36% [at 42.5 µM] for the first, 4.29% [at 42.5 µM] for the second.

Going from `CCCCCCCCCCC[C@@H](C[C@@H]1OC(=O)[C@H]1CCCCCC)OC(=O)[C@H](CC(C)C)NC=O` to `CCc1cccc2c(CCO)c[nH]c12`, the “activity change, negative = cytotoxicity” value rises from 4.44% [at 42.5 µM] to 8.36% [at 42.5 µM].

Work on `O=C=NCc1cccc(CN=C=O)c1` yielded an activity change, negative = cytotoxicity of -0.289% [at 18.9 µM].
